Results on 35 compounds are retold here after PubChem BioAssay.

Structures are written as SMILES.

The target of the test is Albumin (Bos taurus) (UniProt P02769). Description: bovine serum albumin binders on microarray, profiling panel, artefact control for SMM control protein annotation, biochemical, small-molecule microarray, Alexa647 label, 635/667 nm fluorescence (AID 1118).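 Note: score merges 667 nm emission intensity and signal-to-noise per printed compound spot.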 The conditions noted are these: BSA-A647 binding, fluorescence 635 nm, higher = more signal.
Chain of Albumin (Bos taurus) (P02769 whole entry, looked up): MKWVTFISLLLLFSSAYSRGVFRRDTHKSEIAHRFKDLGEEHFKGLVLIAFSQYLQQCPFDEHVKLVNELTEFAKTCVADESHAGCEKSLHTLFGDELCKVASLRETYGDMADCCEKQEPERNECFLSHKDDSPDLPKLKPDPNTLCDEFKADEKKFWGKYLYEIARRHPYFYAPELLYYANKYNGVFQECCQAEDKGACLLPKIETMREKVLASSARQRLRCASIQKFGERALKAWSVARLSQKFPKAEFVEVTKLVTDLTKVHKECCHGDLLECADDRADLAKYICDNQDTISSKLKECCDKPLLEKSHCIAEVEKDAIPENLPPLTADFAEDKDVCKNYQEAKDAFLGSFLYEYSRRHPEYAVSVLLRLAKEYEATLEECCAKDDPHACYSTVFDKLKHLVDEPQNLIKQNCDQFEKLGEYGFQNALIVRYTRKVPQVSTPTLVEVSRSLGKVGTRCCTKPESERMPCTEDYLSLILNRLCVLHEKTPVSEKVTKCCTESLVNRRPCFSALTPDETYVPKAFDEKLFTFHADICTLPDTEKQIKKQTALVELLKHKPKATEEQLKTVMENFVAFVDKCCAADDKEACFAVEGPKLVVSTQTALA
In the case of `COC(=O)[C@@H]1N=C(c2ccc(OCCCO)cc2)O[C@@H]1C`, the composite z-score is -0.867.

Regarding `C=C[C@H]1C(C(=O)OCC)=CC[C@@H](c2ccccc2)N1S(=O)(=O)c1ccc(C)cc1`, the composite z-score was 0.644.

For `CC(c1ccccc1)C(O)C1C=CC2C(=O)N(C)C(=O)C2N1Nc1ccccc1` (stereo not given), the composite z-score stood at 0.921.

In turn, `NC(=O)NCC#Cc1ccc2c(c1)[C@]1(C(=O)N2)[C@H](c2ccccc2OCCO)N2[C@H](c3ccccc3)[C@H](c3ccccc3)OC(=O)[C@H]2[C@@H]1C(=O)NC[C@H](O)c1ccccc1` came in with a composite z-score of 0.63.

In the case of `CCCCC[C@H]1OC[C@@]23C=C(Br)[C@@H](CC12)[C@@]1(CO1)C3=O` (stereo not given in full), the composite z-score is -0.677.

`CCC#CCN(Cc1ccccc1Br)[C@H](/C=C/C1CC1)[C@@H](O)Cc1ccccc1` yielded a composite z-score of 0.0902.

`COC(=O)C(CC#Cc1ccc2c(c1)[C@]1(C(=O)N2)[C@H](c2ccc(O)cc2)N2[C@H](c3ccccc3)[C@H](c3ccccc3)OC(=O)[C@H]2[C@@H]1C(=O)NC[C@H](O)c1ccccc1)C(=O)OC` yielded a composite z-score of 0.0841.

`CCCCC(O)C1C=CC2C(=O)N(C)C(=O)C2N1N(c1ccccc1)c1ccccc1` (stereo not given) showed a composite z-score of 0.878.

Consider `O=C1[C@H]2C=C(I)[C@H](C[C@@H]2OCCOCCO)[C@@]12CO2`, for which the composite z-score is -0.35.

Compound `C=CC[C@]1(C(=O)N2CCCCC2)N=C(c2ccc(OCCCO)cc2)O[C@H]1c1ccccc1CN=[N+]=[N-]` registered a composite z-score of 0.472.

In turn, `COC(=O)[C@@]1(Cc2ccc(OC)cc2)[C@H]2c3cc(C(=O)N4CCCC4)n(CCO)c3C[C@H]2CN1C(=O)c1ccccc1` registered a composite z-score of 0.245.

The compound `C=CC[C@]1(C(=O)N2CCOCC2)COC(c2ccc(OCCCO)cc2)=N1` had a composite z-score of 1.08.

`CN(C)C(=O)[C@]1(CCC(=O)OC(C)(C)C)N=C(c2ccc(OCCCO)cc2)O[C@@H]1c1ccccc1CN=[N+]=[N-]`: the composite z-score was found to be 1.01.

With `CO[C@H]1O[C@H](CO)[C@@H](OC(=O)Nc2ccc3c(c2)OCO3)[C@H](OC(=O)Nc2ccc3c(c2)OCO3)[C@@H]1OC(=O)Nc1ccc2c(c1)OCO2`, the composite z-score stood at 0.792.

As to `C=C[C@@H](OC)[C@H](OC(=O)Nc1ccc(OC)cc1)c1ccc(O)c(F)c1`, the composite z-score is -0.715.

In the case of `COC(=O)c1c(CC[C@@H](CO)NC(=O)N[C@@H](C)Cn2cc(-c3ccccn3)nn2)oc(C(C)=O)c1C(=O)OC`, the composite z-score was -0.373.

`CCCC[C@@H](O)C1=C(COC)C[C@H]2C(=O)N(Cc3ccccc3)C(=O)[C@H]2[C@H]1CO` gave a composite z-score of 0.232.

For `CCCN1C(=O)[C@]2(Cc3ccccc31)N=C(c1ccc(OCCCO)cc1)O[C@@H]2c1ccccc1`, the composite z-score was -0.0671.

With `CCOC(=O)C[C@H]1[C@H](OC(=O)c2ccc(C(=O)c3ccccc3)cc2)[C@@H](NC(=O)C2CCCCC2)c2cc(OCCCO)ccc2N1C(=O)c1ccc2ccccc2n1`, the composite z-score came to 0.534.

With `COc1cccc(C)c1NC(=O)O[C@H]1[C@H](OC(=O)Nc2ccc3c(c2)OCO3)[C@@H](OC(=O)Nc2ccc3c(c2)OCO3)[C@@H](OC)O[C@@H]1CO`, the composite z-score was 0.48.

Compound `CC(C)(C)OC(=O)COc1cccc(C(=O)CCN2CCOCC2)c1` gave a composite z-score of 0.217.

`CC(C)NC(=O)[C@@]1(C)c2ccccc2C(=O)N(Cc2ccc(OC(F)(F)F)cc2)[C@H]1c1ccc(CO)cc1` displayed a composite z-score of 0.484.

`COc1cc2c(cc1O)C(c1cccs1)N(Cc1cc3c(cc1Br)OCO3)CC2` (stereo not given) came in with a composite z-score of 0.794.

For `CCCCNC(=O)c1ccc(C#CC(C)(C)C)c(OC(C)=O)c1`, the composite z-score stood at 0.691.

Consider `CCCC1(C(=O)OC)C=C2C(=C(C)C(=O)C2C)CN1` (stereo not given), for which the composite z-score is -0.15.

With `O=C(C1N=C(c2ccc(OCCCO)cc2)N(c2ccccc2)O1)N1CCCCC1` (stereo not given), the composite z-score is 0.909.

Regarding `CCCCN1CC=CC23O[C@@H]4/C=C\CCC(C)OC(=O)C4[C@H]2C(=O)N(CCCO)[C@@H]3C1=O` (stereo not given in full), the composite z-score is -0.741.

Regarding `Cc1ccc(S[C@]2(C(=O)NCC(F)(F)F)CC(=O)N(Cc3cc(C(F)(F)F)cc(C(F)(F)F)c3)[C@@H]2c2ccc(CO)cc2)cc1`, the composite z-score is -0.658.

Take `COC(=O)[C@@]1(Cc2ccc(F)cc2)[C@H]2c3cc(C(=O)N(C)C)n(CCc4ccc(OC)c(Br)c4)c3C[C@H]2CN1C(=O)c1ccccc1`: the composite z-score turned out to be 0.939.

Take `O=C(NCCN1CCOCC1)[C@@H]1c2ccccc2C(=O)N(Cc2ccccc2Cl)[C@H]1c1ccc(CO)cc1`: the composite z-score is -0.281.

With `CCCCCN1CC=CC23O[C@@H]4/C=C\CCCOC(=O)C4[C@H]2C(=O)N(C(C)CO)[C@@H]3C1=O` (stereo not given in full), the composite z-score was found to be 0.356.

As to `COc1ccc(CCNC(=O)[C@@H]2c3ccccc3C(=O)N(C3CCCCC3)[C@H]2c2ccc(CO)cc2)cc1`, the composite z-score is -0.295.

`C=CCNC(=O)[C@H]1[C@@H]2C(=O)O[C@@H](c3ccccc3)[C@@H](c3ccccc3)N2[C@@H](c2ccccc2OCCO)[C@]12C(=O)N(C(=O)OCCOC)c1ccc(C#CC3(O)CCCCCC3)cc12`: the composite z-score was determined as 0.604.

Regarding `C#Cc1cc2ccccc2oc1=O`, the composite z-score was 0.683.

Compound `CCCC=C(CCC)[C@@H](NS(=O)(=O)CC12CCC(CC1=O)C2(C)C)c1ccc(C(=O)OC)cc1` (stereo not given in full) displayed a composite z-score of 0.0225.
